# Assay results from PubChem BioAssay AID1347131 (National Center for Advancing Translational Sciences (NCATS), 2019).
# The campaign covered roughly 410,000 compounds. About 2,000 (0.49%) were called active. About 8% were inconclusive and are not listed. Only a selection was taken, and actives are over-represented in it overall. Unmarked numbers belong to inactive results. Calls follow the shape of the full dose curve; tested in HEK293 reporter line.
# Experiment: qHTS Assay for Foot and Mouth Disease Virus Antivirals: Primary Screen against the MLPCN compound library; also: nearly all actives have a fitted effect of over 55% in size
# Conditions: FMDV antiviral cell-based qHTS; series mostly up to 57.9 µM; activity, negative = inhibition: at the top concentration
# Potency is read from the fitted curve at half-maximal effect.
SMILES,Potency,"activity, negative = inhibition"
Cc1cccc(/C(N)=N/OC(=O)c2ccc(Cl)cc2Cl)c1,20 µM (active),
COc1cccc(CNC(=O)Cn2cc3c(n2)-c2c(oc(C(=O)N4CCOCC4)c2C)CC3)c1,,-31.3%
CCCc1cnc(N2CCN(C(=O)c3ccc(F)cc3)CC2)nc1,,-41.6%
O=C(Nc1ccc2nc(SCCOc3ccccc3)sc2c1)c1ccc2c(c1)OCO2,inactive,
CN1CCN(c2ccc(NC(=O)c3ccc4ccccc4c3)cc2)CC1,22.4 µM (active),
O=C(c1ccc(=O)n(Cc2ccccc2)n1)N1CCN(C/C=C/c2ccccc2)CC1,15.8 µM (active),
COc1cccc(-c2cn3nc4c(nc3n2)CCCC4)c1,10 µM (active),
O=C(c1ccc2c(c1)N(Cc1ccccc1F)C(=O)c1ccccc1S2=O)N1CCN(c2ccccc2)CC1 (stereo not drawn),,-37.1%
CCCCn1c(=O)[nH]c(=O)c2c1nc(CN1C(=O)c3ccccc3S1(=O)=O)n2CCC,,-41.4%
Nc1nonc1-n1nnc(C(=O)N/N=C/c2ccc(O)cc2)c1COc1ccc(F)cc1,,-32.2%
CC(=O)c1cccc(NC(=O)CNC(=O)c2cc3ccccc3o2)c1,,-36.7%
COC(=O)c1[nH]c2cc(OC)ccc2c1NC(=O)CN1CCN(c2cccc(C)c2)C(C)C1 (stereo not drawn),,-40.9%
COc1ccc(Oc2ncc3nc(-c4ccc(Cl)cc4)c(=O)n(CCC#N)c3n2)cc1,,-30.5%
Cn1c(=O)[nH]c(=O)c2c1nc(N1CCCCC1)n2CCOc1ccccc1,,-35.2%
COc1ccc(NC(=O)c2cc3ccccc3o/c2=N\NS(=O)(=O)c2ccc(C)cc2)cc1,,64%
CC(=O)c1sc(NC(=O)c2cc(-c3ccccc3)nn2-c2ccccc2)nc1C,,-34.9%
O=C(Nc1ccccc1)/C(=C/c1ccccc1)c1ccccc1,,-36.4%
Cc1ccc2nc(NC(=O)c3ccco3)sc2c1,12.6 µM (active),
Cc1cc(C)c2nc(C(F)(F)F)nc(N3CCN(C(=O)c4ccco4)CC3)c2c1,,-37.6%
COc1ccccc1NC(=O)C1=C(C)NC(SCC(=O)c2ccccc2)=C(C#N)C1c1ccco1 (stereo not drawn),,-22.4%
COc1cc(NC(=O)Nc2cccc(Cl)c2)c(C(=O)O)cc1OC,,-14.1%

SMILES,Potency,"activity, negative = inhibition"
COc1ccc(CCNC(=S)N2CCC(C(=O)c3ccc(F)cc3)CC2)cc1OC,,-11.8%
O=C1Nc2ccc(Br)cc2/C1=C/C(=O)c1ccccc1,,-31.5%
Cc1nn2c(-c3cccc(NC(=O)CSc4nc5ccccc5o4)c3)nnc2c2ccccc12,,-33%
CC(C)C(=O)N1CCN(c2nc(-c3ccccc3)c3c(c2C#N)CCCC3)CC1,22.4 µM (active),
COc1ccc(-c2nsc3c(N4CCCCC4C)ncnc23)cc1 (stereo not drawn),,-96.6%
CC(C)(C)c1ccc(C(=O)Nc2nnc(SCC(=O)NCC3CCCO3)s2)cc1 (stereo not drawn),14.1 µM (active),
CC1CC(=O)N(c2ccc(NCCc3ccc(O)cc3)c([N+](=O)[O-])c2)C1=O (stereo not drawn),25.1 µM (active),
CC(C(=O)Nc1ccccc1-c1ccccc1)N(C)Cc1nc2ccccc2c(=O)[nH]1 (stereo not drawn),,-32.1%
COc1ccc(NC(=O)c2[nH]c(C)c(C(C)=O)c2C)cc1,,116%
CCOc1ccccc1/C=N/n1c(C)nc2ccccc2c1=O,,-39.4%
COc1cccc2cc(C(=O)NCc3ccc(Cl)cc3)c(=N)oc12,,-64.3%
O=C(CSC1=NCCS1)N1CCN(c2ccccc2)CC1,,-31.3%
COc1cc(/C=C2\SC(=O)N(c3cccc(Cl)c3)C2=O)cc([N+](=O)[O-])c1O,,-35%
Cc1ccc(F)c([C@H]2C3C=CCC(c4ccccc4)C3C(=O)N2Cc2ccccc2)c1 (stereo partly drawn),,-38.9%
COC(=O)c1c(C)oc(C)c1S(=O)(=O)NCC1CC1,,128%
CC(C)C(OC(=O)c1cccc(S(=O)(=O)NCC(F)(F)F)c1)C(=O)NC(N)=O (stereo not drawn),,104%
CCOc1cc(CNCc2ccncc2)cc(Br)c1OCc1ccccc1F,,-37%
Cc1ccc2nc(NC(=O)CSc3nccn3Cc3ccc(F)cc3)sc2c1,,-21.8%
CCCCCCCCCCC[N+](C)(C)CC/C=C1/c2ccccc2Sc2ccc(Cl)cc21,,-31.5%
Cc1cccc(C(=O)n2c(=S)nc3cc(C)ccn32)c1,11.2 µM (active),
CCCn1nc(C(=O)Nc2nc(-c3ccccn3)cs2)c2ccccc2c1=O,,-35.2%

SMILES,Potency,"activity, negative = inhibition"
CCOc1ncccc1C(=O)Nc1cc(S(=O)(=O)N(CC)CC)ccc1N1CCOCC1,,-14.1%
O=C(/C=C/Nc1ccccc1F)c1ccc(Br)cc1,12.6 µM (active),
Cc1ccc2[nH]c(C(=O)N3CCCCC3)cc2c1,,100%
COc1cccc(Oc2cnc(N)nc2-c2ccc(OC)cc2O)c1,,-31.8%
Cc1nc(SCC(=O)Nc2nc3ccccc3s2)c(C#N)c(C)c1C,,-97.5%
Cc1cccc(NC(=O)c2ccc3c(=O)n4c(nc3c2)CCCCC4)n1,12.6 µM (active),
COc1ccc(-c2noc(CN(C(=O)c3cccs3)C(C)C)n2)cc1,,-31%
Cc1ccc(S(=O)(=O)Cc2cc(F)c([N+](=O)[O-])cc2[N+](=O)[O-])cc1,15.8 µM (active),
Cc1oc(-c2cccs2)nc1CSCC(=O)N1CCC2(CC1)OCCO2,,-30.5%
Cc1cccc(C)c1NC(=O)c1cc(-c2ccccn2)nc2ccccc12,,-31.1%
N#C/C(=C/c1ccc(N2CCOCC2)o1)c1nc2ccccc2[nH]1,8.91 µM (active),
Cc1cccc(C(=O)O)c1NC(=O)c1ccc(F)cc1,,-30.2%
Cc1cccc(N2CCN(C(=O)CCS(=O)(=O)c3ccc4c(c3)oc(=O)n4C)CC2)c1C,,-34.5%
COc1ccc(NS(=O)(=O)c2cc(NC(=O)c3ccc(=O)[nH]c3)ccc2N2CCOCC2)cc1,,102%
COc1cc(SC)ccc1C(=O)Nc1ccc(Br)cn1,8.91 µM (active),
O=C(C1COc2ccccc2O1)N1CCN(S(=O)(=O)c2ccccc2)CC1 (stereo not drawn),,-32.6%
O=C(CCS(=O)(=O)c1ccccc1)Nc1ccccc1-c1nc2ccccc2s1,,-30.5%
CCOC(=O)/C(O)=C(\C#N)c1nc2ccccc2[nH]1,,-41.1%
CC(C)(C)OC(=O)N1CCCC(C(=O)Nc2cccc(C(=O)NCc3ccccc3)c2)C1 (stereo not drawn),,-40.2%
Cc1ccc(-c2nc(CCNC(=O)c3ccco3)cs2)cc1,,-36.4%
COc1ccc(CCNC(=O)CSc2nnc(-c3ccccc3)c3ccccc23)cc1OC,,-34.5%
